Results from PubChem BioAssay AID540267 (National Center for Advancing Translational Sciences (NCATS), 2011).
The campaign covered roughly 340,000 compounds. About 530 (0.16%) were called active. Inconclusive results (about 2%) are left out. Rule as the data show it: active = activity change below about -80%; inconclusive = between about -30% and that limit; inactive = weaker than that. For the sample, actives were picked, then their nearest neighbours and some compounds at random.

Experiment: Small Molecules that selectively kill Giardia lamblia: qHTS;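 also: parasites exposed to compound for two days anaerobically before the ATP read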
Conditions: Giardia lamblia trophozoite viability; at 7.66 µM; hits give low values
Excerpt: Giardia lamblia is a human pathogen afflicting impoverished nations, and the most common cause of outbreaks of diarrhea in the United States. Giardia has been classified by the CDC as a category B bioterrorism organism. The favored anti giardiasis drugs in the US are metronidazole or tinidazole, compounds that have undesirable side effects. Moreover, increasing resistance to drug regimes and recurrence are a concern. It is thus clear that alternative drug treatments are needed.
In a collaboration between the University of Maryland, College Park and the NIH Chemical Genomics Center, a bioluminescence Giardia viability assay based on the trophozoites' ATP content was developed. This assay is suitable for high throughput screening, and miniaturized the assay for compound screening in 1536-well plates. The goal of the project is to screen the Molecular Libraries Small Molecule Repository (MLSMR) for compounds that selectively kill Giardia trophozoites.
NIH Chemical Genomics Center [NCGC]
NIH Molecular Libraries Probe Centers Network [MLPCN]
Assay Submitter (PI): Osnat Herzberg, University of Maryland, College Park, MD.
1. Dispense 2 ul/well media
2. Dispense 23 nl/well compounds
3. Dispense 4 ul/well Giardia trophozoites at a concentration of 100 cells/well
4. Incubate 48 hrs at 37 deg C anaerobically
5. Dispense 4 ul/well ATPLite 1-Step Luminescence assay kit
6. Incubate 15-30 min at room temperature
7. Read luminescence signal on ViewLux plate reader
% is scaled to controls: 0 for no effect and ±100 for the full control effect.

SMILES	activity change
COc1cc([C@@H]2c3cc4c(cc3[C@H](OC(C)=O)[C@H]3COC(=O)[C@H]23)OCO4)cc(OC)c1OC	-7.09% (inactive)
CCN(CC)c1ccc([N+](=O)[O-])c2cccnc12	-13.7% (inactive)
O=P1(Oc2ccccc2)CC(O)C(O)C(COCc2ccccc2)O1 (stereo not given)	11% (inactive)
CO[C@H]1[C@@H](O)[C@@H](C)O[C@H](O[C@H]2[C@H](Oc3cccc4c(O)c5c(=O)oc6ccc(C)c7c(=O)oc(c34)c5c67)O[C@H](C)[C@H](O)[C@@H]2O)[C@@H]1O	0.803% (inactive)
CN(c1ccccc1)c1ccc([N+](=O)[O-])c2nonc12	-83.4% (active)
